{"source": "PubChem BioAssay (NCI)", "note": "The panel holds about 83,000 compounds, 20% with a hit somewhere; the sample as a whole holds those more often.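 Compound tested at a single concentration for 48 hours in 96-well plates; a percent growth value below 10 was scored as active.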 Unmarked numbers belong to inactive results. The source made the active and inactive calls."}
{"test_system": "SK-MEL-5 melanoma", "assay": "NCI-60 one-dose screen, 48 h (100 = growth as untreated, 0 = no growth, -100 = all killed)", "details": "10 µM unless noted", "procedure": "Growth inhibition of the SK-MEL-5 human tumor cell line is measured as a screen for anti-cancer activity. Cells are grown in 96 well plates and exposed to the test compound for 48 hours. Compounds are tested at a single concentration, which is 10^-5 M for most compounds. The reported endpoint is percent growth (GI% or GIPRCNT), where numbers from 0 - 100% represent growth inhibition, and numbers from -100% - 0 represent cell death. For example, a value of 40 represents 60% growth inhibition. A value of 0 means no net growth occurred over the course of the experiment. A value of -40 indicates 40% of cells at the beginning of the experiment died by the end of the experiment. A value of -100 means all cells are dead at the end of the experiment.\nNCI-60 Human Tumor Cell Lines Screen was performed using the standard one-dose NCI protocol, which is described in more detail at https://dtp.cancer.gov/discovery_development/nci-60/default.htm.\nCompounds with GIPRCNT values below 10 were considered active. Activity score was based on GIPRCNT using the following formula: […]\nScore is 0 for GIPRCNT values of 100 or above, 50 for GIPRCNT values of 0, and 100 for GIPRCNT values of -100."}
{"compound": "O=C(Nc1ccccc1)c1cc(-n2cnc([N+](=O)[O-])c2)cc(-n2cnc([N+](=O)[O-])c2)n1", "growth": "95.6%"}
{"compound": "CC(=O)Nc1c(Cl)cc2c(c1Cl)Cc1ccccc1-2", "growth": "97.3%"}
{"compound": "CCCCCCCCCCCCCCCCCC1=NC(C)(CO)CO1", "note": "(stereo not given)", "growth": "97.1%"}
{"compound": "Clc1ccc2nc(CI)c(CI)nc2c1", "growth": "75%"}
{"compound": "CCCCCCCCCCNCCSS(=O)(=O)O", "growth": "39.8%"}
{"compound": "c1ccc(Nc2ccc(Nc3nc(-c4ccccc4)nc4ccccc34)cc2)cc1", "growth": "90.3%"}
{"compound": "O=C(/C=C/c1c(-c2ccccc2)[nH]c2ccccc12)S(=O)(=O)c1ccccc1", "growth": "37.4%"}
{"compound": "O=c1[nH]c(SCc2ccccc2)nc2nc(Nc3ccc(NC(=S)Nc4ccccc4)cc3)nc(-c3ccc(O)cc3O)c12", "growth": "101%"}
{"compound": "CCOc1nc(-c2ccco2)n2nc(-c3ccco3)cc2n1", "growth": "81.4%"}
{"compound": "O=C(Nc1nc2c(C(F)(F)F)cccc2s1)c1cc(Cl)ccc1O", "growth": "-46.7% (active)"}
{"compound": "CN1CCN(c2nc3scc(-c4ccccc4)c3c(=O)[nH]2)CC1", "growth": "96.7%"}
{"compound": "c1ccc(COc2ccc(Nc3ncnc4c3cnn4-c3ccccc3)cc2)cc1", "growth": "94.3%"}
{"compound": "Cc1[nH]c(=O)[nH]c(=O)c1CCSSCCc1c(C)[nH]c(=O)[nH]c1=O", "growth": "103%"}
{"compound": "CCCCNCCCN(CCCC)CCCNCCCC", "growth": "97.3%"}
{"compound": "COc1ccc(OC)c2c1CCC1(C2)NC(=O)NC1=O", "note": "(stereo not given)", "growth": "101%"}
{"compound": "Cc1csc(C#Cc2cncc(O)c2)n1", "growth": "82.6%"}
{"compound": "Cc1ccc2nc(-c3ccc(N(C)C)c(Br)c3)cn2c1", "growth": "77.9%"}
{"compound": "COc1ccc(-c2cc(-c3cccnc3)nc(S(=O)(=O)CC(=O)Nc3ccc(C)cc3)c2C#N)cc1OC", "growth": "72%"}
{"compound": "CC(NC(N)=S)c1ccccc1", "note": "(stereo not given)", "growth": "99.6%"}
{"compound": "COc1cc(OC)c2c(c1Cl)O[C@]1(C2=O)C(OCc2ccccc2)=CC(=O)C[C@H]1C", "growth": "-75% (active)"}
{"compound": "CC(C)=CCCC(C)c1ccc(C)c2c1OCN(CC1CCNCC1)C2", "note": "(stereo not given)", "growth": "42.2%"}
{"compound": "Nc1ccc2c(c1Br)Cc1ccccc1-2", "growth": "107%"}
{"compound": "COc1cc(/C=C/C(=O)c2c(C)n([O-])c3ccccc3[n+]2=O)cc(OC)c1OC", "growth": "21.3%"}
{"compound": "COc1ccc(CNC(=O)c2c(C)n([O-])c3ccc(OC)cc3[n+]2=O)cc1", "growth": "95%"}
{"compound": "COc1cc(/C=N/NC(=O)c2ccc(C(F)(F)F)nc2Nc2cc(Cl)ccc2C)cc(OC)c1OC", "growth": "102%"}
{"compound": "CCOC(=O)/C=C1/SC(=Nc2ccc(C#N)cc2)N(Cc2ccco2)C1=O", "growth": "62.5%"}
{"compound": "FC(F)(F)c1cc(-c2nnc3n2N=C(N2CCCC2)CS3)cc(C(F)(F)F)c1", "growth": "80.5%"}
{"compound": "Cc1n(Cc2ccc3ccccc3c2)cc[n+]1Cc1ccc2ccccc2c1", "growth": "-92% (active)"}
{"compound": "c1ccc(N2c3nc4ccccc4cc3Sc3cc4ccccc4nc32)nc1", "growth": "91.3%"}
{"compound": "O=C(CN1CCN(c2ccc(Cl)cc2)CC1)N1CCN(c2nnc(-c3ccc(Cl)cc3)c(-c3ccc(Cl)cc3)n2)CC1", "growth": "58.2%"}
{"compound": "COc1cc(NC(C)CCCN)c2nc(C)ccc2c1Oc1ccc(F)cc1", "note": "(stereo not given)", "growth": "86.2%"}
{"compound": "C(=C1c2ccccc2-c2ccccc21)c1ccccn1", "growth": "78.3%"}
{"compound": "CCOC(=O)Nc1cc(-c2ccc(C)c(NS(C)(=O)=O)c2)nn2c(C)nnc12", "growth": "-57.2% (active)"}
{"compound": "CCNCCCn1c2c(c3ccc(F)cc3c1=O)C(=O)c1cc(OC)cnc1-2", "growth": "-99.1% (active)"}
{"compound": "Nc1nc(NC2CC2)c2ncn(C3C=CC(CO)C3)c2n1", "note": "(stereo not given)", "growth": "91.6%"}
{"compound": "COc1cc(/C=C/C(=O)CC(=O)/C=C/c2ccc(OC(=O)CCNC34CC5CC(CC(C5)C3)C4)c(OC)c2)ccc1OC(=O)CCNC12CC3CC(CC(C3)C1)C2", "growth": "25.3%"}
{"compound": "O=C1/C(=C/c2cccc(Cl)c2)CCc2ccccc21", "growth": "101%"}
{"compound": "CC1=C([Se]CC(OC(=O)[C@@H](CSSC(C)(C)C)NC(=O)C(C)(C)C)C(=O)NCCCCCC(=O)OCc2ccccc2)C(=O)c2ccccc2C1=O", "note": "(stereo not given in full)", "growth": "-48.8% (active)"}
{"compound": "O=C(NN1C(=O)c2cc(C(=O)O)c(C(=O)O)cc2C1=O)c1ccncc1", "growth": "106%"}
{"compound": "N#Cc1ccccc1C#Cc1ccccc1C#Cc1ccc(OCCCCCCOc2ccc(C#Cc3ccccc3C#Cc3ccccc3C#N)cc2)cc1", "growth": "73.8%"}
